Experimental findings from PubChem BioAssay AID1851 (National Center for Advancing Translational Sciences (NCATS), 2009) are described below.

Several values for one entry are separate records, joined by “and”; a condition that tells them apart may be missing. Equal entries are not always repeated. About 4,000 (25%) of roughly 16,000 compounds were called active. Not shown: some 26% with an inconclusive outcome. Calls come from the whole dose curve; as a rule, active = well fitted curve in the direction sought with a large enough effect; inconclusive = small, poorly fitted or top-dose-only effect, or effect the other way; inactive = no such curve, though single readings can be large or run the other way. Only a sample is shown. More than one record can exist for a structure, and the calls need not agree.
% is set by controls: 0 for no effect and ±100 for the full control effect.

Chain of Cytochrome P450 2C9 (Homo sapiens) (P11712 whole entry, looked up): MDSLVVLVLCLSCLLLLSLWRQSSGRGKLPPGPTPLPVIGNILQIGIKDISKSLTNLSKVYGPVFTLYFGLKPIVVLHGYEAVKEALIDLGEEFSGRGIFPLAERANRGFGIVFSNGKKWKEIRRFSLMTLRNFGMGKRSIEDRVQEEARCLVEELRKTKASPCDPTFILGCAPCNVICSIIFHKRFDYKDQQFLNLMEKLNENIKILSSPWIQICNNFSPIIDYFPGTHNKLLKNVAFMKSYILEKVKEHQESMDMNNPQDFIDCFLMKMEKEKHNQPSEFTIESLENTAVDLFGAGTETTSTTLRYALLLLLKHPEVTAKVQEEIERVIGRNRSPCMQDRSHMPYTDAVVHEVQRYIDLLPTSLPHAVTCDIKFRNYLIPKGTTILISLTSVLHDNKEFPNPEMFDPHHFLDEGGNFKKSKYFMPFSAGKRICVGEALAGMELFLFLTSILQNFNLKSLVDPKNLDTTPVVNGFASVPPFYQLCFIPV

The experiment addresses Cytochrome P450 2C9 (Homo sapiens) (UniProt P11712). As to the kind of experiment: Cytochrome panel assay with activity outcomes. The conditions noted are these: recombinant CYP, pro-luciferin dealkylation, luminescence, p450-cyp2c9; series mostly up to 57.1 µM.
Turning to `O=C(O)c1nn(-c2ccc(Cl)cc2)c2c1C(=O)c1ccccc1C2=O`, the activity, negative = inhibition was -5.15% [at 11.4 µM] (inactive).
Regarding `Cc1cccc(NC(=O)Cn2cccc2)c1`, the AC50 result was “inactive”.
For `CCOC(=O)c1sc(NC(=O)CSc2nc(C)cc(C)c2C#N)c(C#N)c1C`, the AC50 is 1 µM (active).
On the same count and under the same terms, the result for `C/C(=C\c1ccco1)C1C(C#N)=C(N)Oc2n[nH]c(-c3ccccc3)c21` (configuration not stated) reads 0.0891 µM (active); that for `O=C(c1c[nH]c(=O)n(-c2ccccc2)c1=O)N1CCc2ccccc21`, “inactive”.
In the case of `COc1ccc(NC(=O)NCc2cccn2C)c(OC)c1`, the AC50 entry was “inactive”.
Take `CNc1ccnc(-c2ccccc2OC)n1`: the activity, negative = inhibition was -17.5% [at 2.29 µM] (inactive).
`O=C(O)C[n+]1ccccc1`: the activity, negative = inhibition is 6.61% [at 11.4 µM] (inactive).
On the same count and under the same terms, as for `OCCCNc1ncnc2[nH]ncc12`, the figure is -4.6% [at 11.4 µM] (inactive).
For `CC(C)CNC(=O)c1ccc(COc2ccc(Cl)cc2Cl)o1`, the AC50 is 3.55 µM (active).
For `CNc1cc(-c2c(C)noc2C)ncn1`, the activity, negative = inhibition was 9.86% [at 2.29 µM] (inactive).
With `CC(C)NC1(C(N)=O)CCN(Cc2ccccc2)CC1`, the activity, negative = inhibition was -5.53% [at 11.4 µM] (inactive).
In the case of `N[C@@H]1[C@@H]2[C@@H]3C[C@H]4N(CC[C@@]14C(=O)C(=O)O)CC3=CCO[C@@H]2CC(=O)O`, the activity, negative = inhibition is 5.63% [at 11.4 µM] (inactive).
As to `Cc1noc(C)c1C(=O)N1CCC[C@@]2(CCN(C(=O)NC(C)C)C2)C1`, the AC50 entry was “inactive”.
Still for that read-out and setting: as for `CCCCCn1c(CN2CCN(c3cc(Cl)ccc3C)CC2)nc2c1c(=O)[nH]c(=O)n2C`, the figure is 3.55 µM (active).
Turning to `N=C(N)c1ccccc1`, the AC50 entry was “inactive”.
In the case of `CCOC(=O)N/N=C1/C[C@@H](O)[C@@H](O)[C@@H]2[C@@H]3C(=O)N(Cc4ccc5c(c4)OCO5)C(=O)[C@H]3CC[C@H]12`, the activity, negative = inhibition was -5.83% [at 11.4 µM] (inactive).
Consider `O=C(O)[C@@H]1CCCN1`, for which the activity, negative = inhibition is 1.2% [at 11.4 µM] (inactive).
The same measure, in the same setting: as for `CC(=O)OC[C@@H]1O[C@H](C/C=N\O[C@@H](C)CN2CCCCc3nc(C)c(C)cc32)C=C[C@@H]1OC(C)=O`, the figure is 10.2% [at 11.4 µM] (inactive).
For the molecule `FC(F)(F)c1nnc2c(Sc3ccc(Cl)cc3)nc3ccccc3n12`, the AC50 entry is “inactive”.
On the same count and under the same terms, the result for `CCn1c(-c2ccc3ncccc3c2)n[nH]c1=S` reads “inactive”; that for `Cc1cccc(NC(=O)NNC(=O)c2cc(-c3ccccc3Cl)nc3ccccc23)c1`, 1.58 µM (active).
As to `CCOc1cc(/C=N/O)cc(Cl)c1OC`, the AC50 entry is “inactive”.
The same measure, in the same setting: the result for `CCC[C@@H]1C[C@@]1(CCC)C(NS(=O)(=O)c1cccc2cccnc12)c1ccc(Cl)cc1` (some centres not stated) reads 7.94 µM (active); that for `Cc1ccc(NC(=O)C2C3CCCC2C3c2ccccc2)cc1C` (configuration not stated), “inactive”.
On the same count and under the same terms, the result for `Cc1cc([N+](=O)[O-])ccc1NCc1ccccc1` reads 3.55 µM (active).
On the same count and under the same terms, the result for `O=C(O)CSc1sc(=S)sc1SCC(=O)O` reads “inactive”; that for `COCC(=O)N1CCC2(CCN(Cc3ccncc3)CC2)CC1`, 0.398 µM (active); that for `CNC(=O)[C@H](C)[C@H]1C[C@]1(C)[C@H](NC(=O)OCc1ccccc1)c1ccccc1`, 10 µM (active).
For `CC(C)c1cccc2c([Si](C)(C)C)c3c(nc12)-c1cccc(=O)n1C3`, the half-maximal activity concentration (AC50) is 2 µM (active).
As for `O=c1cc(-c2ccccc2)oc2cc(O)c(O)c(O)c12`, the AC50 entry was “inactive”.
As to `COc1cc2c(CCNC(C)=O)c[nH]c2cc1O`, the AC50 result was “inactive”.
On the same count and under the same terms, the result for `Cc1ccc(SCC(=O)Nc2cccc(NC(=O)c3ccco3)c2)cc1` reads 4.47 µM (active); that for `CCC(C)NC(=O)Cn1cnc2sc(C)cc2c1=O` (configuration not stated), “inactive”; that for `CC(Oc1ccc(Cl)cc1)c1ccnn1S(=O)(=O)c1ccccc1` (configuration not stated), 7.94 µM (active).
Still for that read-out and setting: the result for `CCCN1CCN(CCCNC(=O)Cn2nc(-c3ccc(C)cc3)ccc2=O)CC1` reads “inactive”; that for `Cc1cc(NC(=O)CSc2nc3ccccc3c(=O)n2CCCC(=O)NCc2ccco2)n[nH]1`, 4.47 µM (active).
With `CCCc1nnc(SCC(=O)N2C(C)CCCC2C)n1CCCOC` (configuration not stated), the AC50 entry is “inactive”.
For the molecule `COc1ncc2nc(-c3ccc(F)cc3)c(=O)n(C)c2n1`, the AC50 entry was “inactive”.
As for `c1ccc(-c2cccc(N3CCC4(CCNCC4)CC3)c2)cc1`, the AC50 result was “inactive”.
For the molecule `C/C(=N/O)c1ccc2cc(Br)c3ccccc3c2c1`, the activity, negative = inhibition was -8.36% [at 11.4 µM] (inactive).
`CC(=O)OC[C@@H]1O[C@@H](O/N=C2/C[C@@H](O)[C@@H](O)[C@@H]3[C@@H]4C(=O)N([C@@H](C)c5ccccc5)C(=O)[C@H]4CC[C@H]23)[C@H](OC(C)=O)[C@H](OC(C)=O)[C@@H]1OC(C)=O`: the activity, negative = inhibition is 10.5% [at 11.4 µM] (inactive).
On to `O=C1CCCN1c1ccc(S(=O)(=O)Oc2cccc(Cl)c2)cc1[N+](=O)[O-]`, for which the AC50 was 11.2 µM (active).
For the molecule `COc1cccc([C@H](O)Cn2cc(-c3cccc(CON=C(C)C)c3)nn2)c1`, the activity, negative = inhibition is -2.7% [at 11.4 µM] (inactive).
On to `COc1cccc(NS(=O)(=O)c2ccc3[nH]cc(C(=O)NCCN4CCOCC4)c(=O)c3c2)c1`, for which the AC50 is 7.94 µM (active).
Same read-out and setting: as for `NCCSSCCN`, the entry is “inactive”; as for `O=C(O)CONC(=O)c1cc(OCC(F)(F)F)ccc1OCC(F)(F)F`, “inactive”.
Consider `O=C(CN1C(=O)c2ccccc2C1=O)NC1(C(=O)O)CCCC1`, for which the activity, negative = inhibition is 4.07% [at 11.4 µM] (inactive).
Consider `Fc1ccc(CSc2nnc(-c3cc4c(s3)-c3ccccc3CC4)o2)cc1`, for which the AC50 was 3.16 µM (active).
The same measure, in the same setting: the result for `O=[N+]([O-])c1cccc2cn[nH]c12` reads “inactive”.
For the molecule `O=S(=O)(N/N=C\c1ccc2c(c1)OCO2)c1ccc(Cl)cc1`, the AC50 is 1.12 µM (active).
The same measure, in the same setting: the result for `CCn1c(SCC(=O)OC)nnc1C1CCCCC1` reads “inactive”; that for `CCN(CC)CCC(=O)Nc1ccc2c(c1)N(C(=O)CN(CC)CC)c1ccccc1CC2`, “inactive”.
As to `C[C@H](N[C@@H](C)COc1ccccc1)[C@H](O)c1ccc(O)cc1`, the AC50 result was “inactive”.
Regarding `Cc1noc(C)c1C(=O)N1CCC2(CC1)CN(c1ccccc1)C2`, the AC50 result is “inactive”.
On to `CN1CCN(c2ccc([N+](=O)[O-])cc2NC(=O)c2ccccc2Cl)CC1`, for which the AC50 result is “inactive”.
Regarding `CN(C)CCO[C@](C)(c1ccccc1)c1ccccn1`, the AC50 result was “inactive”.
Take `Cc1ccccc1Cn1cc(NC(=O)CSc2nc3c(c(C(F)(F)F)n2)CCc2ccccc2-3)cn1`: the AC50 is 1.78 µM (active).
For the molecule `C[C@@]1(C(NC(=O)Cc2ccc(C(F)(F)F)cc2)c2ccc(-c3ccccc3)cc2)C[C@H]1C1CCCCC1` (some centres not stated), the AC50 entry is “inactive”.
For the molecule `COc1ccccc1N1CCN(CCCNc2cc(=O)n(C)c(=O)n2C)CC1`, the AC50 result is “inactive and 12.6 µM (active)”.
Still for that read-out and setting: the result for `CC(C)(C)NC[C@H](O)COc1cccc2c1CCC(=O)N2` reads “inactive”; that for `Cc1ccc(C)c(NC(=O)Cn2c([N+](=O)[O-])cnc2C)c1`, “inactive”.
